Test results taken from PubChem BioAssay (NCATS).
Values joined by “and” are separate entries in the source; they are usually repeats but may differ in a detail not shown here. Identical values can stand only once. Records with an inconclusive call do not appear. Active and inactive are the calls of the source. The call rests on the fitted dose curve; in most records, active means well fitted inhibition curve with a large enough effect; inconclusive means small, poorly fitted or top-dose-only effect; inactive means flat fitted curve, though single readings scatter.

Assays:
HEK293 = test: Cytotoxic Profiling of Annotated Libraries Using Quantitative High-Throughput Screening (AID 1296008); details: Five cell lines viability, CellTiter-Glo ATP luminescence, 48-72 h; max response: hits give low values; on max response: on the % scale 0 is the no-effect control and ±100 the full control effect
In short: (§1)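 Cytotoxicity was measured as CellTiter-Glo ATP luminescence, read after 10 min at room temperature. Compound treatment of the cells lasted 48 or 72 hr at 37 degrees Celsius in a qHTS format.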

HaCat [1] = test: as above; details: Five cell lines viability, CellTiter-Glo ATP luminescence, 48-72 h; max response: hits give low values
In short: as §1

KB-3-1 = test: as above; details: Five cell lines viability, CellTiter-Glo ATP luminescence, 48-72 h; max response: hits give low values
In short: as §1

NIH3T3 = test: as above; details: Five cell lines viability, CellTiter-Glo ATP luminescence, 48-72 h; max response: hits give low values
In short: as §1

MKL-2 = test: qHTS assay to identify novel small-molecules to repurpose for Merkel cell carcinoma treatment (AID 1296009); details: MCC and control cell lines, CellTiter-Glo viability, 72 h; series mostly up to 46 µM
In short: (§2)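 72 hr, 37 degree celsius; NPC 8-pt / MIPE 11-pt dose response; compound pinned in DMSO; CellTiter-Glo, 10 min RT, luminescence; normalized to no-cell and DMSO controls.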

HACAT [2] = test: as above; details: MCC and control cell lines, CellTiter-Glo viability, 72 h; series mostly up to 44.8 µM
In short: as §2

MCC-26 = test: as above; details: MCC and control cell lines, CellTiter-Glo viability, 72 h; series mostly up to 46 µM
In short: as §2

MKL-1 = test: as above; details: MCC and control cell lines, CellTiter-Glo viability, 72 h; series mostly up to 46 µM
In short: as §2

MCC-13 = test: as above; details: MCC and control cell lines, CellTiter-Glo viability, 72 h; series mostly up to 46 µM
In short: as §2

PC15 = test: qHTS profiling for inhibitors of Plasmodium falciparum proliferation (AID 504749); details: P. falciparum in erythrocytes, SYBR Green DNA, 72 h; series mostly up to 28.7 µM
In short: (§3)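 Infected RBCs, 0.3% parasitemia/2.5% Hct final; cpd 72 h, 37 C, 5% CO2; lysis buffer with saponin/triton/SYBR Green I, o/n RT dark; FI 485/535; norm. to artemisinin (0.29 uM) and DMSO.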

PC26 = test: as above; details: P. falciparum in erythrocytes, SYBR Green DNA, 72 h; series mostly up to 28.7 µM
In short: as §3

PC49 = test: as above; details: P. falciparum in erythrocytes, SYBR Green DNA, 72 h; series mostly up to 28.7 µM
In short: as §3

SC27B = test: as above; details: P. falciparum in erythrocytes, SYBR Green DNA, 72 h; series mostly up to 28.7 µM
In short: as §3

TAB109 = test: as above; details: P. falciparum in erythrocytes, SYBR Green DNA, 72 h; series mostly up to 28.7 µM
In short: as §3

TAB113 = test: as above; details: P. falciparum in erythrocytes, SYBR Green DNA, 72 h; series mostly up to 28.7 µM
In short: as §3

TAB165 = test: as above; details: P. falciparum in erythrocytes, SYBR Green DNA, 72 h; series mostly up to 28.7 µM
In short: as §3

W2 = test: as above; details: P. falciparum in erythrocytes, SYBR Green DNA, 72 h; series mostly up to 28.7 µM
In short: as §3
Further: nearly all actives have a fitted effect of over 60% in size.
Potency means the concentration at half of the fitted maximal effect.

COc1ccc(OC)c(-c2nnc3ccc(-c4ccc(OC)c(O[C@@H]5CCOC5)c4)nn23)c1
active: Potency (HEK293) 8.33 µM | Potency (HaCat [1]) 1.46 µM | Potency (KB-3-1) 6.51 µM | Potency (NIH3T3) 33.2 µM | Potency (MKL-2) 18.7 µM

COC(=O)Nc1nc2ccc(C(=O)c3ccc(F)cc3)cc2[nH]1
active: Potency (KB-3-1) 833 nM and 1.46 µM
inactive: outcome (HaCat [1]) | Potency (HACAT [2])

Cc1cc(CN2CCN(c3c(Br)cnc4nc(-c5ccc(N6CCN(C)CC6)cc5)[nH]c34)CC2)no1
active: Potency (HEK293) 23.5 µM and 9.2 µM | Potency (HaCat [1]) 2.35 µM | Potency (KB-3-1) 18.7 µM and 16.4 µM | Potency (NIH3T3) 13.2 µM and 1.46 µM | Potency (MKL-1) 3.32 µM | Potency (MKL-2) 26.4 µM
inactive: Potency (MCC-26)

CCCCc1nc2cc(C=CC(=O)NO)ccc2n1CCN(CC)CC
active: Potency (HEK293) 3.72 µM | Potency (HaCat [1]) 4.69 µM | Potency (KB-3-1) 2.64 µM | Potency (NIH3T3) 4.18 µM | Potency (MCC-13) 7.43 µM | Potency (MKL-1) 3.32 µM | Potency (MKL-2) 0.526 µM

CC(=O)Nc1sc2c(c1-c1nc3ccccc3s1)CNC2
inactive: Potency (MCC-13) | Potency (MCC-26)
active: Potency (KB-3-1) 23.5 µM

C=CC(=O)Nc1cc2c(Nc3ccc(F)c(Cl)c3)ncnc2cc1C#CC(C)(C)N1CCN(C)CC1
active: Potency (HEK293) 2.96 µM | Potency (HaCat [1]) 2.09 µM | Potency (MCC-13) 11.8 µM | Potency (MKL-1) 6.62 µM

COc1cc2ncnc(Nc3ccc(F)c(Cl)c3)c2cc1NC(=O)C=CCN1CCCCC1
active: Potency (MKL-2) 3.72 µM
inactive: max response (HaCat [1]) -96.7% | outcome (KB-3-1) | max response (NIH3T3) -20.4% | Potency (MCC-13) | Potency (MCC-26)

O=C(CCCCCCNC(=O)c1cnc(N(c2ccccc2)c2ccccc2)nc1)NO
active: Potency (HEK293) 13.2 µM and 7.31 µM | Potency (HaCat [1]) 16.6 µM | Potency (KB-3-1) 11.8 µM and 8.2 µM | Potency (MKL-1) 9.35 µM | Potency (MKL-2) 5.9 µM

c1nc2nc(Nc3ccc(N4CCOCC4)cc3)nc(NC3CCCCC3)c2[nH]1
active: Potency (HEK293) 935 nM and 252 nM | Potency (HaCat [1]) 2.64 µM and 2 µM | Potency (KB-3-1) 4.18 µM | Potency (NIH3T3) 1.48 µM and 2.24 µM | Potency (MKL-2) 16.6 µM

Cc1cc(Nc2cc(N3CCN(C)CC3)nc(Sc3ccc(NC(=O)C4CC4)cc3)n2)n[nH]1
inactive: Potency (MKL-2)
active: Potency (HaCat [1]) 6.62 µM | Potency (KB-3-1) 8.33 µM and 8.2 µM | Potency (NIH3T3) 16.6 µM and 20.6 µM

CC[C@H]1CN2CCc3cc(OC)c(OC)cc3[C@H]2C[C@@H]1C[C@@H]1NCCc2cc(OC)c(OC)cc21
active: Potency (PC15) 0.282 µM | Potency (PC26) 0.601 µM | Potency (PC49) 0.141 µM | Potency (SC27B) 0.398 µM | Potency (TAB109) 0.251 µM | Potency (TAB113) 0.316 µM | Potency (TAB165) 0.316 µM | Potency (W2) 0.151 µM

O=C(O)CO.[NH2-].[NH2-].[Pt+2]
inactive: Potency (PC15) | Potency (PC26) | Potency (PC49) | Potency (SC27B) | Potency (TAB109) | Potency (TAB113) | Potency (TAB165) | Potency (W2)

COc1cc(OC2CCN(C)CC2)ccc1Nc1ncc2c(n1)n(C1CCCC1)c(=O)n2C
active: Potency (HEK293) 3.72 µM | Potency (HaCat [1]) 13.2 µM | Potency (KB-3-1) 4.18 µM | Potency (NIH3T3) 18.7 µM

C[C@@H](Oc1cc(-n2cnc3ccc(CN4CCN(C)CC4)cc32)sc1C(N)=O)c1ccccc1C(F)(F)F
active: Potency (KB-3-1) 0.0118 µM | Potency (NIH3T3) 0.662 µM | Potency (MKL-1) 0.0296 µM

COc1cc2ncn(-c3cc(OCc4ccccc4C(F)(F)F)c(C(N)=O)s3)c2cc1OC
active: Potency (HEK293) 0.469 µM | Potency (KB-3-1) 0.418 µM
inactive: max response (NIH3T3) -29.2% | Potency (MCC-26) | Potency (MKL-2)
